Assay outcomes: PubChem BioAssay, National Center for Advancing Translational Sciences (NCATS)
The list is not random: actives were taken first. Their share in the collection is about 19%.
TDP1 cell noCPT: qHTS for Inhibitors of human tyrosyl-DNA phosphodiesterase 1 (TDP1): qHTS in cells in absence of CPT; Potency, µM (titrated, usually from 46.2 µM), without a hit: at the highest dose activity change, negative = growth inhibition, hits mostly inhibitors; AID 686978, 2013; DT40 Tdp1-/- hTDP1 cells, no CPT, ATP luminescence, 48 h; 15% of 420,000 active; also: potency is read from the fitted curve at half-maximal effect; % is scaled to controls: 0 for no effect and ±100 for the full control effect; nearly all actives have a fitted effect of over 55% in size
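Growth kinetics read by CellTiter-Glo luminescence after ≥48 hr at 37 °C. Cells: DT40 Tdp1-/- stably carrying human TDP1, 400 per well, compound exposure in the absence of CPT (DMSO vehicle).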
ASM inhibitor: Inhibitors of Secretory Acid Sphingomyelinase (S-ASM): qHTS; Sphingomyelin phosphodiesterase (Homo sapiens), P17405; placental ASM, HMU-PC fluorogenic substrate, 60 min; Potency, µM (series often up to 57.5 µM), inactives show top-dose activity change, negative = inhibition, usual class: inhibitors; 0.006% of 340,000 active; AID 504937, 2011; also: potency is read from the fitted curve at half-maximal effect
Target sequence (P17405 47-631 limits assumed): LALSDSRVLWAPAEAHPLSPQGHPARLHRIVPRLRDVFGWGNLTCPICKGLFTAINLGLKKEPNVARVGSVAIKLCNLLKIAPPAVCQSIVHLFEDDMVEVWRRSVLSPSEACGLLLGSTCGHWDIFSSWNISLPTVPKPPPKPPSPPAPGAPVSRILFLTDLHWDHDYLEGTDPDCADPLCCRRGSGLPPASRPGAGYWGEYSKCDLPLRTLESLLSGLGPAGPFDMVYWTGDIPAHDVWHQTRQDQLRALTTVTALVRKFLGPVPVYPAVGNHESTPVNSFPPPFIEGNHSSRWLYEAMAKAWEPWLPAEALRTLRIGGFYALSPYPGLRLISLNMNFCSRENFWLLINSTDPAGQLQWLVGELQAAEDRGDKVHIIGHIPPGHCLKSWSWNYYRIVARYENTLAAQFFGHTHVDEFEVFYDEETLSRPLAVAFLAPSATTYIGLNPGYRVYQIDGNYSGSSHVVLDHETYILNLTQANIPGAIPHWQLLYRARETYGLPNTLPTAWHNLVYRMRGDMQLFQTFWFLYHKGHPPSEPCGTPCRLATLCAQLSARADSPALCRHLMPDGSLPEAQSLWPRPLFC
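Human placenta-derived ASM enzyme was preincubated with compound for 10 minutes at room temperature, then given fluorogenic substrate HMU-PC0 (9 uM final) for 60 minutes at 37 °C; a pH 10 stop preceded fluorescence reading at Ex 386/Em 447 nm.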
TGFb inhibitor: qHTS for Inhibitors of TGF-b | HepG2 CAGA-GFP TGF-b/SMAD3 reporter, GFP fluorescence, 18 h; TGF-beta stimulated, 500 pg/mL final | Potency, µM (titrated, usually from 46.1 µM), inactives show at the highest dose activity, negative = inhibition, hits mostly inhibitors | 1.2% of 410,000 active; also: potency is read from the fitted curve at half-maximal effect; % is scaled to controls: 0 for no effect and ±100 for the full control effect; nearly all actives have a fitted effect of over 65% in size
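HEPG2 CAGA-GFP, 1000 cells/well; 2 h settle, 37 C; cpd via pin tool; TGF-b 500 pg/mL final; 18 h, 37 C; GFP imaging ex488/em500-530; %Activity normalised to -TGF-b and +DMSO controls; CRC fit, curve class.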
IL1B secr inh: qHTS for Inhibitors of Inflammasome Signaling: IL-1-beta AlphaLISA Primary Screen; THP-1 LPS/ATP IL-1B secretion, AlphaLISA, 16 h; stronger effect = lower value; activity change, % at 57.5 µM; 4.7% of 360,000 active; AID 743279, 2014; in the data active = activity change below about -50%; inconclusive = mostly about -30% to -49%; also: % is scaled to controls: 0 for no effect and ±100 for the full control effect
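Secreted IL-1B measured by AlphaLISA bead assay after 16 h compound exposure of THP-1 cells; compounds (final up to 57.5 uM) added 1 h before LPS (250 ng/mL) and ATP (1.25 mM) stimulation; lower signal means less secretion.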
TDP1 cell CPT: qHTS for Inhibitors of human tyrosyl-DNA phosphodiesterase 1 (TDP1): qHTS in cells in presence of CPT; chicken DT40 Tdp1-/-;hTDP1 cells + 20 nM CPT, ATP luminescence, 48 h; Potency, µM (series often up to 46.2 µM), for the others: top-dose activity change, negative = growth inhibition, hits mostly inhibitors; 12% of 420,000 active; AID 686979, 2013; also: potency is read from the fitted curve at half-maximal effect; % is scaled to controls: 0 for no effect and ±100 for the full control effect; nearly all actives have a fitted effect of over 55% in size
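Chicken DT40 Tdp1-/- cells complemented with human TDP1, 400 cells/well, exposed to compounds plus 20 nM camptothecin for at least 48 h at 37 C; viability read as ATP content by CellTiter-Glo luminescence.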
HepG2 tox: qHTS for Inhibitors of TGF-b: Cytotox Counterscreen; HepG2 CAGA-GFP viability, ATP luminescence, 18 h; Potency, µM (series often up to 46.1 µM), without a hit: at the highest dose activity change, negative = cytotoxicity, actives largely listed as cytotoxic; 0.76% of 410,000 active; also: potency is read from the fitted curve at half-maximal effect
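CellTiter-Glo luminescence gave cytotoxicity after 18 hours at 37 degrees C. The cells were HepG2 CAGA-GFP in 1% FBS DMEM, stimulated with 500 pg/mL TGF-beta after compound addition. %Activity was normalised to no-cell wells (complete cell-killing) and DMSO (no toxicity), and curves were fitted and classified.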
* hit, by the source's call; i = inactive; ? = inconclusive; nt = no result given; ! = a repeat was not active. Unless noted, calls follow the shape of the dose curve; as a rule, active = well fitted curve in the direction sought with a large enough effect; inconclusive = small, poorly fitted or top-dose-only effect, or another doubt; inactive = no such curve, though single readings can be large; an effect the other way counts as inactive or inconclusive.

SMILES	TDP1 cell noCPT	ASM inhibitor	TGFb inhibitor	IL1B secr inh	TDP1 cell CPT	HepG2 tox
CCCSc1nc2sc3c(c2c(=O)[nH]1)CC(C)CC3 (stereo not drawn)	16.4µM*	0.4%	30.3%	11.0	?	0.9%
CC(C)CN(CC(C)C)C(=O)COc1ccccc1C(N)=O	11.6µM*	2.7%	0.3%	0.0	?	-2.0%
COC(=O)C1=C(C)NC(=O)NC1c1cn(-c2ccccc2)nc1-c1ccc(OC)c(Br)c1 (stereo not drawn)	?	nt	-3.7%	nt	-24.8%	-13.9%
CCOc1ccc(-c2cn3nc(CC(C)C)sc3n2)cc1	?	nt	-15.1%	nt	-18.4%	-22.9%
N#Cc1nc(-c2ccccc2Cl)oc1N1CCCCC1	9.2µM*	12.2%	-18.9%	-50.7*	?	-14.7%
C/C(=N\NC(=O)CCC(=O)Nc1ccc(C)c(C)c1)c1cccs1	-7.4%	-0.5%	4.3%	14.1	10.3%	-2.1%
Cc1ccccc1CN(C)C(=O)COC(=O)c1ccc2[nH]c(C)c(C)c2c1	?	-5.7%	-28.5%	-60.8*	16.4µM*	7.5%
Cc1cccc(NC(=O)c2cc3c(=O)n4ccccc4nc3n(CC(C)C)c2=N)c1	-6.8%	6.8%	-0.8%	4.1	12.5%	-2.3%
Cc1cc2c(c(C)c1Cl)C(c1ccc3c(c1)OCO3)CC(c1ccccc1)O2 (stereo not drawn)	nt	nt	?	nt	nt	-0.9%
Cn1c(=O)[nH]c(=O)c2c1nc(Sc1nc3ccccc3s1)n2Cc1ccccc1	6.51µM*	-2.4%	-5.1%	-4.5	8.2µM*	-20.8%
OC(c1ccccc1)c1ncc(-c2cccc(C(F)(F)F)c2)[nH]1 (stereo not drawn)	?	nt	-5.5%	2.7	?	-25.0%
CCOC(=O)c1c(S(=O)(=O)N2CCCC(C(=O)Nc3ccc(C)cc3C)C2)c(C)n(CC)c1C (stereo not drawn)	?	nt	-27.9%	nt	?	-9.2%
COc1ccc(CCNC(=O)c2cnc3sc(N4CCC(C)CC4)nn3c2=O)cc1OC	3.66µM*	nt	-10.1%	nt	2.59µM*	-17.2%
O=C(c1ccccc1)c1cc([N+](=O)[O-])ccc1N1CCCC1	-32.0%	-11.5%	-16.0%	-12.3	-24.7%	-28.2%
Cc1ccc(C)c(S(=O)(=O)N2CCN(c3nc(-c4cccnc4)nc4ccccc34)CC2)c1	6.51µM*	0.0%	-21.8%	-0.5	8.2µM*	-30.0%
Cc1c(C(=O)N(Cc2ccc(N(C)C)cc2)Cc2ccco2)oc2cc(Br)ccc12	9.2µM*	nt	nt	nt	23.1µM*	0.6%
COc1ccc(NC(=O)c2cccc(N3C(=O)C4C5C=CC(C5)C4C3=O)c2)cc1Cl (stereo not drawn)	16.4µM*	-5.3%	-0.2%	33.3	23.1µM*	6.4%
O=C(CCC(=O)N1CCSc2ccccc21)NCc1ccc(Cl)cc1	-19.8%	-2.6%	-14.0%	-17.9	-24.0%	-7.0%
COc1ccc(Cl)cc1N/C(N)=N/c1nc(C)cc(C)n1	-19.3%	0.8%	-3.3%	14.8	-17.4%	1.3%
Cc1ccsc1C(=O)OCC(=O)NCc1ccc(Cl)cc1	-0.7%	-3.6%	-9.4%	6.2	-22.7%	-18.2%
CN1CCC/C1=C1/C(=O)N(c2ccccc2)N=C1NC(=O)Nc1cccc(Cl)c1	14.6µM*	-2.2%	-11.2%	-12.0	8.2µM*	0.0%
CN(C)S(=O)(=O)c1ccc2c(c1)C(=NNC(N)=O)c1cc(S(=O)(=O)N(C)C)ccc1-2	?	8.0%	0.9%	-1.2	16.4µM*	-0.4%
O=C(O)CCCN1C(=O)C2C3CCC(C3)C2C1=O (stereo not drawn)	1.2%	nt	-2.7%	23.0	?	-1.3%
Cc1ccc(-c2nn(-c3ccccc3)cc2/C=N/NC(=O)CSc2nnc(C)n2-c2ccccc2)cc1	?	-17.3%	?	-62.1*	?	16.2%
CCS(=O)(=O)N1CCc2cc(C(=O)Nc3ccc(OC)cc3OC)ccc21	16.4µM*	nt	2.3%	nt	?	-16.1%
SMILES	TDP1 cell noCPT	ASM inhibitor	TGFb inhibitor	IL1B secr inh	TDP1 cell CPT	HepG2 tox
Cc1nc(N2CCN(C)CC2)c2sc(=S)n(-c3ccccc3)c2n1	?	0.7%	20.9%	-16.0	?	-10.6%
COc1cc(OC)cc(C(=O)Nc2ccc3nc(N4CCCCC4)cc(C)c3c2)c1	16.4µM*	nt	-5.5%	nt	14.6µM*	-16.4%
CSCC(C)N1CCC(n2nccc2NC(=O)CCOc2ccccc2)CC1 (stereo not drawn)	24.6%	6.7%	-7.8%	-9.9	24.9%	-5.8%
Cc1ccc(S(=O)(=O)n2nccc2-c2c(-c3ccc(Cl)cc3)noc2C)cc1	16.4µM*	1.6%	?	-13.9	?	-71.6%
COc1ccc(CN2CCC(C(=O)c3ccc(Cl)cc3)CC2)cc1	16.4µM*	-0.2%	0.4%	-26.9	23.1µM*	-22.0%
Cc1cc(Br)ccc1OCCOCCN1CCCC1	?	-0.6%	3.6%	-12.3	?	-9.3%
CC1(C)CC(C(=O)N2CCOc3ccc(CN4CCN(Cc5ccccn5)CC4)cc3C2)CCO1 (stereo not drawn)	1.9%	nt	nt	nt	10.5%	nt
COc1cc(CN2CCCC(C(=O)c3ccc(C(C)(C)C)cc3)C2)cc(OC)c1O (stereo not drawn)	?	-2.4%	0.4%	-79.1*	?	-28.8%
CC(=O)N1c2ccccc2C(=O)C1N1CCN(c2cccc(C(F)(F)F)c2)CC1 (stereo not drawn)	?	nt	-8.8%	nt	?	-38.2%
CCOc1ccccc1Nc1nnc(SCC(=O)Nc2cccc(S(=O)(=O)NC3=NCCCCC3)c2)s1	18.4µM*	nt	-26.5%	-13.8	23.1µM*	-30.9%
CC(C)c1cnc2c(c1SCC(=O)O)c(=O)n(C)c(=O)n2C	6.3%	nt	1.0%	nt	0.6%	-7.8%
CCCn1c(NC(=O)c2cccc(S(=O)(=O)N3CCCC3)c2)nc2ccccc21	13µM*	-7.6%	14.1µM*	-91.6*	23.1µM*	-43.7%
O=C(NCc1nnc(SCc2ccc(F)cc2)n1-c1ccccc1)C12CC3CC(CC(C3)C1)C2	5.8µM*	-2.6%	?	-79.1*	16.4µM*	1.0%
Cc1nn(C)c(C)c1CN(C)C(=O)c1cc2n(n1)C(C(F)(F)F)CC(c1cccs1)N2 (stereo not drawn)	16.4µM*	1.6%	0.0%	-5.7	25.9µM*	9.5%
CC1(C)CC(=O)C(C=NCCN2CCN(C(=O)CCl)CC2)=C(O)C1	10.3µM*	-0.6%	?	0.0	?	-27.5%
O=C(CN1N=C(c2ccccc2)CCC1=O)NCc1cccs1	1.0%	0.3%	-7.2%	-14.3	1.5%	-22.6%
CC1CN(C(=O)Nc2ccc(C(=O)NCCc3ccccc3)cc2)c2ccccc2S1 (stereo not drawn)	?	nt	-11.2%	nt	?	-21.8%
